Laboratory results: PubChem BioAssay (NCATS)
Records with an inconclusive call do not appear. Calls of active or inactive are those of the source. Unless noted, calls follow the shape of the dose curve; as a rule, active = well fitted curve in either direction with a large enough effect (not every such curve was filed as active); inconclusive = small, poorly fitted or top-dose-only effect, or another doubt; inactive = flat fitted curve, though single readings scatter.

Columns and labels:
[1] = AP1 Signaling Pathway (AID 357); conditions: ME-180 AP-1-bla reporter, EGF-induced, beta-lactamase ratio, 5 h; at 7.69 µM (top of the series) unless noted;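 also: ME-180 reporter cells stimulated with EGF at its EC50 level; % is scaled to controls: 0 for no effect and ±100 for the full control effect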
Method in brief: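 A ratiometric CCF4 readout (405 nm excitation; 460 and 530 nm emission) quantified AP-1-driven beta-lactamase in ME-180 cells after 5 h with compound and EC50 EGF; AC50 values were derived for activators and inhibitors.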

[2] = biological target: Cytochrome P450 1A2 (Homo sapiens) (UniProt P05177); assay: p450-cyp1a2 (AID 410; calls by dose curve;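 also: -100% = full effect of reference inhibitor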); conditions: recombinant CYP1A2, luciferin-ME demethylation, luminescence; series mostly up to 11.4 µM
Method in brief: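 20nM CYP1A2 with 100uM Luciferin-ME (at Km) in 100mM KPO4; compound preincubated 10 min, NADPH regeneration added, 60 min at room temperature. Luciferin quantified by luminescence after detection reagent; normalized to 57 uM furafylline.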

[3] = NFAT Signaling Pathway (AID 444); conditions: Jurkat NFAT-bla M1, carbachol, beta-lactamase ratio, 5 h; at 7.69 µM (top of the series) unless noted;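 also: carbachol stimulus at about its EC50 of 1 µM final; % is scaled to controls: 0 for no effect and ±100 for the full control effect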
Method in brief: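 Read-out: CCF4 FRET ratio (460 nm/530 nm) after 1 h RT dye loading, used for %activity and AC50 from titration series. Cells: Jurkat NFAT-β-lactamase/M1 line, treated with compound plus 1 uM carbachol for 5 h, 37 °C.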

[4] = Stat Signaling Pathway (AID 446); conditions: ME-180 SIE beta-lactamase reporter, IL-6 stimulated, 5 h; at 7.69 µM (top of the series) unless noted;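 also: ME-180 cervical cancer cells given 40 pM IL-6 alongside compound; SIE-controlled beta-lactamase reporter measured as 460/530 nm FRET emission ratio; % is scaled to controls: 0 for no effect and ±100 for the full control effect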
Method in brief: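 ME-180 SIE-bla cells; overnight plating; cpd + IL-6 40 pM, 5 h, 37 C; LiveBLAzer 2.5 h RT; 460/530 nm emission ratio. Normalized to 300 pM IL-6 and 125 nM JAK inhibitor controls.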

[5] = biological target: Glucocorticoid receptor (Homo sapiens) (UniProt P04150); assay: GR-GFP Redistribution (AID 450;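 active = compounds whose dose series gives a full or clear partial fitted curve of increased nuclear translocation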; also: potency is read from the fitted curve at half-maximal effect); conditions: U2OS GR-GFP nuclear translocation, laser cytometry, 2 h
[6] = biological target: Glucocorticoid receptor (Homo sapiens) (UniProt P04150); assay: GR-EFC Redistribution (AID 451; calls by dose curve; also: potency is read from the fitted curve at half-maximal effect); conditions: CHO-K1 GR-EFC translocation, beta-gal luminescence, 2 h
Method in brief: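 Translocation of GR-ED fusion to nuclear EA restores b-gal, read by luminescence after 1 h room-temperature detection. Engineered CHO-K1 biosensor cells, 1,000/well, exposed 2 h at 37 C to titrations up to 46 uM final.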

[7] = biological target: Mitogen-activated protein kinase 10 (Mus musculus) (UniProt Q61831); assay: JNK3 AlphaScreen Assay (AID 530); conditions: JNK3 lysate, c-Jun phosphorylation; series mostly up to 11.4 µM;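 also: kinase came from lysate of stimulated human HepG2 cells; signal reports phosphorylation of biotinylated GST-cJun 1-79 at Ser73 with 10 µM ATP; % is scaled to controls: 0 for no effect and ±100 for the full control effect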
Method in brief: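 Compound titrations were preincubated 15 minutes at room temperature with substrate, antibody and pre-activated JNK3-containing HepG2 lysate. Reactions were started with 10 uM ATP and stopped with EDTA-containing bead buffer for AlphaScreen detection.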

[8] = biological target: 3',5'-cyclic-AMP phosphodiesterase 4B (Homo sapiens) (UniProt Q07343); assay: qHTS Assay for Inhibitors of PDE-IV (AID 607; active = well fitted activation curve with a large enough effect in the main read-out, with a control signal flat, not every such curve was filed as active; also: % of control where 0% means no effect); conditions: HEK293 ACTOne CNG channel cells, membrane potential fluorescence; series mostly up to 22.9 µM
Method in brief: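 ACTOne HEK293 cells carry a modified cAMP-gated CNG channel and express endogenous PDE4; plated 1000 cells/well, compounds up to 22.9 uM final. Membrane-potential dye fluorescence (ex 535/em 590) was read; parental cells received 10 uM forskolin + 100 uM RO 20-1724.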

[9] = biological target: Cytochrome P450 2D6 (Homo sapiens) (UniProt P10635); assay: qHTS Assay for Inhibitors and Substrates of Cytochrome P450 2D6 (AID 891; active = well fitted inhibition curve with a large enough effect;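 also: luciferin methyl ether substrate demethylated by CYP2D6 with NADPH regeneration; % is scaled to controls: 0 for no effect and ±100 for the full control effect; nearly all actives have a fitted effect of over 60% in size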); conditions: recombinant CYP2D6, luciferin-ME EGE luminescence; series mostly up to 11.4 µM
Method in brief: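 Human CYP2D6 (5 nM) with 30 uM Luciferin-ME EGE (at Km) in 100 mM KPO4, compound preincubated 10 min, then NADPH regeneration system for 60 min at room temperature. Luciferin read by luminescence; normalized to 1.43 uM quinidine.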

[10] = biological target: Cytochrome P450 2C19 (Homo sapiens) (UniProt P33261); assay: qHTS Assay for Inhibitors and Substrates of Cytochrome P450 2C19 (AID 899; active = well fitted inhibition curve with a large enough effect; also: % is scaled to controls: 0 for no effect and ±100 for the full control effect; nearly all actives have a fitted effect of over 60% in size); conditions: recombinant CYP2C19, luciferin-H EGE luminescence; series mostly up to 11.4 µM
Method in brief: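 5nM enzyme + 10uM Luciferin-H EGE (=KM), 50mM KPO4; cpd pin-transferred, 10 min 37C; NADPH regen, 60 min 37C; stopped w/ luciferin detection reagent, 20 min; luminescence. Normalized to 57uM ketoconazole (AC100).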

Cytochrome P450 2C19 (Homo sapiens), sequence (P33261 whole entry, looked up): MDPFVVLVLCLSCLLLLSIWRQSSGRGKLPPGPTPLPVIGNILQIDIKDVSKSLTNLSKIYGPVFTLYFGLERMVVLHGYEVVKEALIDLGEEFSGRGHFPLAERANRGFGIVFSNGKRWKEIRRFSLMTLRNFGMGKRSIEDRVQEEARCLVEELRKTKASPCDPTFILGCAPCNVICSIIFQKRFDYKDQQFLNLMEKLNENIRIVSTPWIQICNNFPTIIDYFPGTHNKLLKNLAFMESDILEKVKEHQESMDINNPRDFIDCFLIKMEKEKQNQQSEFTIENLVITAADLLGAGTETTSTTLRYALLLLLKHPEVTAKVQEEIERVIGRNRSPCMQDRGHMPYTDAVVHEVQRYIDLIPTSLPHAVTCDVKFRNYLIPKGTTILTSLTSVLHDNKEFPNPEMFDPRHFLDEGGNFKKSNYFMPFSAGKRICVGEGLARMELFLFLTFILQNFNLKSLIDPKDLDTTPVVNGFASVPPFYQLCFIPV
Glucocorticoid receptor (Homo sapiens), sequence (P04150 whole entry, looked up, the tested form may be a part): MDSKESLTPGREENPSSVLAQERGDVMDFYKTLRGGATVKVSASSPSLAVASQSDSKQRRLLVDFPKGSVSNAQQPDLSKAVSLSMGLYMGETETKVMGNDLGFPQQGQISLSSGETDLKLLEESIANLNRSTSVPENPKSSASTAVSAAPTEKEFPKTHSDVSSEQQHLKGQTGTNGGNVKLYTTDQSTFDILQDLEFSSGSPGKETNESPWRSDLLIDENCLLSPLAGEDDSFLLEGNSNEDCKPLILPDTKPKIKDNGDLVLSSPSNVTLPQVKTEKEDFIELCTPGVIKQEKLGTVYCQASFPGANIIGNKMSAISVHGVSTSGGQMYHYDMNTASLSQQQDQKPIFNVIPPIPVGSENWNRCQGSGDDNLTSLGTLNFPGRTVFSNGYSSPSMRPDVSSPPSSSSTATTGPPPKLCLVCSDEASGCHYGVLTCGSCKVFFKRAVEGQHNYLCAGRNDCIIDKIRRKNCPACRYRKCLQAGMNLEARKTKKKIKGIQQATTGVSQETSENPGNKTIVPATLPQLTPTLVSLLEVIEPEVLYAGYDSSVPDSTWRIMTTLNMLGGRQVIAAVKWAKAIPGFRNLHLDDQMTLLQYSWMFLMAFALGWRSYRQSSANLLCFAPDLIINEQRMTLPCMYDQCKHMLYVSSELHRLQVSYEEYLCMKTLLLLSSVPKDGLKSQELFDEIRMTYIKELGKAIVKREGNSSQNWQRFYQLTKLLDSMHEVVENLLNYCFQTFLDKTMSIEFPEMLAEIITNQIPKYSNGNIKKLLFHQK
Cytochrome P450 1A2 (Homo sapiens), sequence (P05177 whole entry, looked up): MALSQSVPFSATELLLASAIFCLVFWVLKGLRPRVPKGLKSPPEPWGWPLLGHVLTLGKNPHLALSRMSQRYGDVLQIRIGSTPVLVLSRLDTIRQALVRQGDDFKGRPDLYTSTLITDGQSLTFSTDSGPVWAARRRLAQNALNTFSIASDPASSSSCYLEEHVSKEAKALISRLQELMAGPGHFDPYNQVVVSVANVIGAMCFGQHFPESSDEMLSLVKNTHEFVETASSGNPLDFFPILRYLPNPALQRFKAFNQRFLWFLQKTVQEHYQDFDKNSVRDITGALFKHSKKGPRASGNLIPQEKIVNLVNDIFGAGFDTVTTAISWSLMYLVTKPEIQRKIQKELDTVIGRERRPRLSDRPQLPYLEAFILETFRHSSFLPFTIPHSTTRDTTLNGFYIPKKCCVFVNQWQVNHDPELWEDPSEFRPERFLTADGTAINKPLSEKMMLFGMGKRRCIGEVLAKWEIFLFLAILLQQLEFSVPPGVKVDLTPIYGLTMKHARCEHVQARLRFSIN
3',5'-cyclic-AMP phosphodiesterase 4B (Homo sapiens), sequence (Q07343 whole entry, looked up): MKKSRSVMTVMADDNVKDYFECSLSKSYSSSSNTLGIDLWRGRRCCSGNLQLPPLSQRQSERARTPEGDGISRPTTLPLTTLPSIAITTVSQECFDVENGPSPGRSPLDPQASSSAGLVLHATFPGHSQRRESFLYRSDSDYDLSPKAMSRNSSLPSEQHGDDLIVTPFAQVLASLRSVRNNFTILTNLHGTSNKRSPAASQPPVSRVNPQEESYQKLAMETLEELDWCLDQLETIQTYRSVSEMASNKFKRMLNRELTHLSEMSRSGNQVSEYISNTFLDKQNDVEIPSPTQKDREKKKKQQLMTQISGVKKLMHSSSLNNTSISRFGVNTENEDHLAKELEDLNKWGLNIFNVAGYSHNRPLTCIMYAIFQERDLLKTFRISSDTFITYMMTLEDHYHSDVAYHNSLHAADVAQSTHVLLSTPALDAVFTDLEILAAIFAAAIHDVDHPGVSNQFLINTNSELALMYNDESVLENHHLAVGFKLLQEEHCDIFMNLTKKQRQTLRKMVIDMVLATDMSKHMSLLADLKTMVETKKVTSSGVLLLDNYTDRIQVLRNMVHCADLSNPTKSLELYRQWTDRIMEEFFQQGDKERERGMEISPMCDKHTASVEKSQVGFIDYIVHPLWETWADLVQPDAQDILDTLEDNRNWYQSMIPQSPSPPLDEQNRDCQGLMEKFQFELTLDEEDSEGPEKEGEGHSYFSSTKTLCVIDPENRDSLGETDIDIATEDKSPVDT
Cytochrome P450 2D6 (Homo sapiens), sequence (P10635 whole entry, looked up): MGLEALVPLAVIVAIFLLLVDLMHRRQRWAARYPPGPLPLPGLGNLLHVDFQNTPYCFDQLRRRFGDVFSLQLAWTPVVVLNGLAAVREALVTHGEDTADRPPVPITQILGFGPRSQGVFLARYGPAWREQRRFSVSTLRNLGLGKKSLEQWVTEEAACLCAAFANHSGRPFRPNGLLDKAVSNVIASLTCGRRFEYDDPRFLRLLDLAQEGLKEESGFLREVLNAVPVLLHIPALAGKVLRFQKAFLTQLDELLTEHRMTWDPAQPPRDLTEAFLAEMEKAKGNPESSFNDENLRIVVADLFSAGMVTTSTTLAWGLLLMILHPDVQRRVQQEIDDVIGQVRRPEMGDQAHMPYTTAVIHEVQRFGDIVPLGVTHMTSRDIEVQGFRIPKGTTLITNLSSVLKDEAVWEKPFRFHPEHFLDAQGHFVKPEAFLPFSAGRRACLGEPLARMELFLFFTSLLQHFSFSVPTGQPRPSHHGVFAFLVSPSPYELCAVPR

CC[C@H](C)C(=O)O[C@@H]1CCC=C2C=C[C@H](C)[C@@H](CC[C@H]3C[C@@H](O)CC(=O)O3)[C@H]21
inactive: activity change, negative = inhibition [1] -28.7% [at 38 µM] | Potency [2] | activity change, negative = inhibition [3] 6.96% [at 38 µM] | activity, negative = inhibition [4] 10.1% [at 38 µM] | Potency [5] > 46 µM | Potency [6] > 46 µM | Potency [7] | Potency [8] | Potency [9] | Potency [10]

N[C@H](Cc1ccc(O)c(I)c1)C(=O)O
inactive: activity change, negative = inhibition [1] 6.16% [at 38 µM] | Potency [2] | activity change, negative = inhibition [3] 8.86% [at 38 µM] | activity, negative = inhibition [4] -3.36% [at 38 µM] | Potency [5] > 46 µM | Potency [6] > 46 µM | Potency [7] | Potency [8] | Potency [9] | Potency [10]

COc1cc(OC)cc([C@H](CNc2ncnc3c2ncn3[C@@H]2O[C@@H](CO)[C@H](O)[C@@H]2O)c2ccccc2C)c1
inactive: activity change, negative = inhibition [1] -6.78% [at 38 µM] | Potency [2] | activity change, negative = inhibition [3] 19.3% [at 38 µM] | activity, negative = inhibition [4] 3.32% [at 38 µM] | Potency [5] > 46 µM | Potency [6] > 46 µM | Potency [7] | Potency [8] | Potency [10]
